The source made the active and inactive calls.

Test [1] in a line: compounds binding Alexa647 anti-His antibody – biochemical, small-molecule microarray, 635 nm fluorescence, artefact control for SMM control protein annotation, primary screen (AID 1128).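 Note: score merges feature fluorescence with signal-to-noise for each printed compound spot.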 Particulars: higher = more signal.
Test [2] concerns Human papillomavirus type 1a E7 protein (residues 1-88). In words: HPV1a E7 small-molecule binders, primary screen, biochemical, small-molecule microarray, residues 1-88, 635 nm (AID 1129). The settings on record: small-molecule microarray binding, fluorescence 635 nm; higher = more signal.
Test [3] deals with Focal adhesion kinase 1 (Homo sapiens) (UniProt Q05397). Nature of the test: PTK2 protein binding on printed compound slides – biochemical, small-molecule microarray, 635/667 nm fluorescence, BSA, DTT, primary screen (AID 1130).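 Note: composite of spot emission at 667 nm and signal to noise over triplicate slides.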 The settings on record: 635 nm fluorescence, higher = more signal.
In test [4] the test system is Fibrinogen (Alexa647-labelled). In words: Alexa647-fibrinogen binding to printed small molecules – biochemical, small-molecule microarray, 635/667 nm fluorescence, artefact control for SMM control-protein annotation, profiling panel (AID 1131).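 Note: z-score merges 667 nm fluorescence with per-spot signal-to-noise over triplicate slides.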 The settings on record: fibrinogen-A647 binding fluorescence, higher = more signal.
Test [5] has as its target Follistatin (Homo sapiens) (UniProt P19883). Nature of the test: FST protein binding to printed compounds – biochemical, small-molecule microarray, 635/667 nm fluorescence, primary screen (AID 1132). Particulars: 635 nm fluorescence, higher = more signal.
For test [6], the target named is Fibroblast growth factor 2 (Homo sapiens) (UniProt P09038). Nature of the test: basic fibroblast growth factor binding to printed compounds – biochemical, small-molecule microarray, 635/667 nm fluorescence, primary screen (AID 1133). The settings on record: FGF2, fluorescence 635/667, higher = more signal.
Test [7] in a line: JC-1 mitochondrial potential readout, lung cancer cells – cell-based, A549, JC-1 fluorescence, basal, 24 h, 100 nL, profiling panel (AID 1138).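 Note: A549 lung adenocarcinoma cells under basal conditions with no added stimulus; test concentration not given here.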 Particulars: higher = more signal.
The next test has as its system Lefty1. Nature of the test: Lefty1 protein binding to printed compounds – biochemical, small-molecule microarray, 635/667 nm fluorescence, primary screen (AID 1139). Particulars: fluorescence 635/667, higher = more signal.
The subject of test [8] is wheat germ agglutinin (Triticum aestivum), Alexa647-labelled. In words: Alexa647-WGA lectin binding to printed small molecules – biochemical, small-molecule microarray, 635/667 nm fluorescence, artefact control for SMM control-protein annotation, profiling panel (AID 1140).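 Note: score merges 667 nm feature emission with signal to noise over triplicate slides.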 The settings on record: WGA-A647 binding, 635 nm fluorescence, higher = more signal.
Test [9] deals with Luciferin 4-monooxygenase (Photinus pyralis) (UniProt P08659). Nature of the test: inhibition of purified Photinus pyralis luciferase – biochemical, luminescence, purified enzyme, 2006 set, primary screen (AID 1141).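 Note: cell-free assay with purified firefly luciferase at 100 ng per well in PBS; test concentration not given here.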 The settings on record: purified firefly luciferase, SteadyGlo luminescence, 30 min; higher = more signal, called active from +8 up or from −8 down.
Luciferin 4-monooxygenase (Photinus pyralis), sequence (P08659 whole entry, looked up): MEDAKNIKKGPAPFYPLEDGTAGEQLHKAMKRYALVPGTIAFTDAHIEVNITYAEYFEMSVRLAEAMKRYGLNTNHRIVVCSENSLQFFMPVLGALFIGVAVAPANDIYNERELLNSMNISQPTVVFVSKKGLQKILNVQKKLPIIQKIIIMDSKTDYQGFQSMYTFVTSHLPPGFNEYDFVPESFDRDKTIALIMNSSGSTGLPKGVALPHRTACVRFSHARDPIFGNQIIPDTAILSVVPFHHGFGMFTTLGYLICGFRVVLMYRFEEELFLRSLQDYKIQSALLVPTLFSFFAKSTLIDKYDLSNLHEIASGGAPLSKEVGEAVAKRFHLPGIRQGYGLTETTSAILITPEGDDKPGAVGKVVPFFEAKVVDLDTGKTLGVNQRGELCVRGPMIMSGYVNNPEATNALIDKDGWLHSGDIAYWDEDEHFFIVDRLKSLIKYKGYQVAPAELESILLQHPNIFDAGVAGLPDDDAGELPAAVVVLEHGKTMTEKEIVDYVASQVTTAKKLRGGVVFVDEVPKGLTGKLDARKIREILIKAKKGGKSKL

Follistatin (Homo sapiens), sequence (P19883 whole entry, looked up): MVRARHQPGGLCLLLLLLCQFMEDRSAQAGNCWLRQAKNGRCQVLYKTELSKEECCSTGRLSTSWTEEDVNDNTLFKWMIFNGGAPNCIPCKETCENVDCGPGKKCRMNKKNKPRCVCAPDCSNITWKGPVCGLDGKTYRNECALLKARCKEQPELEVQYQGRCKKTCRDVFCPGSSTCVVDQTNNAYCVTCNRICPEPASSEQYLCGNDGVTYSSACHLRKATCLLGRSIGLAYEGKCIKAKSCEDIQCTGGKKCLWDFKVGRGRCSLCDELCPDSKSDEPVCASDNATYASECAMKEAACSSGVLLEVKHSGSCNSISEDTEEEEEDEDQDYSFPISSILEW
Fibroblast growth factor 2 (Homo sapiens), sequence (P09038 whole entry, looked up): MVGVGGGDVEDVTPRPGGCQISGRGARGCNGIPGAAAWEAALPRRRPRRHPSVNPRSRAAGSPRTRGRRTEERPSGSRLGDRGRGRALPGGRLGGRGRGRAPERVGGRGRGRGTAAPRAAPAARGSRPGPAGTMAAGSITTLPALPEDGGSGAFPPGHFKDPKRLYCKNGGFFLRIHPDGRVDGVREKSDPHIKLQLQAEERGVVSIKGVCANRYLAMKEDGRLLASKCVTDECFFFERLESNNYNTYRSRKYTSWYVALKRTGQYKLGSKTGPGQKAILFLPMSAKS
Focal adhesion kinase 1 (Homo sapiens), sequence (Q05397 whole entry, looked up): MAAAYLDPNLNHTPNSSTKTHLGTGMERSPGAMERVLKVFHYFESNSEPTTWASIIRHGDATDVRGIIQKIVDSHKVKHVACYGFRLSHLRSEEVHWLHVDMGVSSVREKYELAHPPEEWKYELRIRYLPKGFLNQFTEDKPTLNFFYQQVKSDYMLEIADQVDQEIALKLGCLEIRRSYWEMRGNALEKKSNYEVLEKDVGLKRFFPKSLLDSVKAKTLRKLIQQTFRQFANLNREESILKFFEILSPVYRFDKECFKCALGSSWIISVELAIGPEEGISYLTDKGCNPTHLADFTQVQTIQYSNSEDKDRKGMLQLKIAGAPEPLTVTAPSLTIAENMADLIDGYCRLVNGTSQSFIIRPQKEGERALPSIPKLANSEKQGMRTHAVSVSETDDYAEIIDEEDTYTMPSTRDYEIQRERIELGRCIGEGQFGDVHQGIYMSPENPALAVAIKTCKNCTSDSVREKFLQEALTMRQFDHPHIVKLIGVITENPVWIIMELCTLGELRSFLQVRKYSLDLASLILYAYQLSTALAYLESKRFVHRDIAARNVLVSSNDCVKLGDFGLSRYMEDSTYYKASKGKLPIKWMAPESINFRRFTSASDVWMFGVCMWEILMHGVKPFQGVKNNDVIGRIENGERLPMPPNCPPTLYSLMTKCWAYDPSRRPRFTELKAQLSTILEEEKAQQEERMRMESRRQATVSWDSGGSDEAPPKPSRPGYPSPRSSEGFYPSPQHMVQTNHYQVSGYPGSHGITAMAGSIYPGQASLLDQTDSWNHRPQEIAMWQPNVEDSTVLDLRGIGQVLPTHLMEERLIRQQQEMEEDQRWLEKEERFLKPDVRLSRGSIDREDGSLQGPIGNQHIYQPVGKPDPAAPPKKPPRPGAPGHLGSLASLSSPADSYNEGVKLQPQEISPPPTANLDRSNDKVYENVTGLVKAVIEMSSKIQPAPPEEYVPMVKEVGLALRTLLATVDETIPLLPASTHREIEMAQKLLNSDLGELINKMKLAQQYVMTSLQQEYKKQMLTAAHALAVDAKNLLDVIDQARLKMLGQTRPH

In the case of `C[C@H]1CC[C@H]2C(=O)N[C@H](Cc3ccccc3)C(=O)N2[C@@H]1c1ccccc1`, the composite z-score in test [1] was -0.106; in [2], -0.138; in test [3], 0.128; in [4] it was -0.0797; in test [5], 0.187; in test [6] it was 0.831. In addition, the composite z-score in the test on Lefty1 was 0.426; in test [8], -0.112. In addition, the z-score in test [7] is 0.514; in [9], -0.854 (inactive).
On to `O=C1[C@H]2[C@H]3[C@H](O)[C@H](O)CC(=NO[C@@H]4O[C@H](CO)[C@@H](O)[C@H](O)[C@H]4O)[C@H]3CC[C@H]2C(=O)N1C[C@@H]1CCCO1`, for which the composite z-score in test [1] was -0.0286; in test [2] it was -0.178; in test [3], -0.159; in test [4], 0.333; in test [5], -0.438; in test [6], 0.182. Moreover, the composite z-score in the test with Lefty1 was 0.0013; in [8], -0.442. The z-score is -0.222 in test [7] and 0.569 (inactive) in test [9].
As to `COC(=O)[C@H](C)NC(=O)CCC1CC(OC(=O)NCc2cccc3ccccc23)CC2(CCCC(COC(=O)NCCCN3CCCC3=O)O2)O1` (stereo not given in full), the composite z-score in [1] was found to be 0.383; in test [2], 1.11; in test [3] it was 0.926; in test [4], 0.821; in test [5], 0.413; in test [6], 0.0982. Also, the results for the composite z-score (in the test with Lefty1; in test [8]) were 1.23 and 0.485, respectively. Further, the z-score in test [7] was -0.262; in [9], 0.86 (inactive).
Regarding `CC(=O)OC[C@H]1O[C@H](CC=NO[C@H](C)c2cn([C@@H]3COC[C@H]3O)nn2)C=C[C@@H]1OC(C)=O`, the composite z-score in [1] was 0.606; in test [2], 0.179; in test [3] it was -0.0621; in [4] it was 0.897; in test [5], 0.356; in test [6], 0.396. Besides, the composite z-score in the test on Lefty1 is 0.42; in test [8], -0.0712. Moreover, the z-score was -0.17 in test [7] and -0.63 (inactive) in test [9].
On to `CCN1C(=O)[C@H]2[C@H]3[C@H](O)[C@H](O)CC(=NOC[C@@H](O)COCc4ccco4)[C@H]3CC[C@H]2C1=O`, for which the composite z-score is -1.13 in test [1]; -0.516 in test [2]; 0.0699 in [3]; -0.554 in [4]; 1.39 in test [5]; 1.66 in test [6]. Further, the composite z-score in the test on Lefty1 was 1.55; in test [8] it was -0.976. Also, the values for the z-score in [7] and in [9] were 0.0801 and -0.941 (inactive), respectively.
As to `O=C1C2=CC[C@H]3C(=O)N(C[C@@H]4CCCO4)C(=O)[C@H]3[C@H]2[C@H](O)[C@@H]2O[C@H]12`, the composite z-score in test [1] is 0.286; in test [2], 0.611; in test [3] it was 0.146; in test [4], -0.0182; in test [5] it was 0.0235; in [6], 0.0043. Also, the composite z-score with Lefty1 is 0.233; in test [8], -0.153. Further, the figures for the z-score in test [7] and in [9] were 0.982 and -0.518 (inactive), respectively.
For `O=C1C2=CC[C@H]3C(=O)N(C4CCCCC4)C(=O)[C@H]3[C@H]2[C@H](O)[C@@H]2O[C@H]12`, the composite z-score was -0.242 in test [1]; -0.958 in test [2]; -0.504 in test [3]; 0.0555 in test [4]; -0.864 in test [5]; -0.682 in test [6]. Besides, the composite z-score in the test on Lefty1 was -0.455; in [8] it was -0.685. Besides, the z-score in test [7] is -1.65; in [9], -0.389 (inactive).
`C=CC[C@@H]1C=CC(ON=C(C)C)[C@@H](CO)O1` (stereo not given in full): the composite z-score in test [1] was 3.16; in test [2], -0.901; in test [3], 0.0886; in test [4] it was -0.445; in [5], -0.356; in test [6], -0.458. For the same compound, the composite z-score in the test with Lefty1 was -0.0561; in test [8], -0.0488. Moreover, the z-score in test [7] was 0.178; in test [9] it was -0.0424 (inactive).
For `COC(=O)[C@H](C)NC(=O)CCC1CC(OC(=O)NCc2ccc3c(c2)OCO3)CC2(CCCC(COC(=O)NCCC(C)C)O2)O1` (stereo not given in full), the composite z-score in [1] came out at 0.363; in [2], 0.63; in test [3] it was 0.73; in [4] it was 0.87; in test [5], 0.831; in [6], 0.531. Further, the composite z-score was 1.25 in the test with Lefty1 and 0.0551 in test [8]. Also, the results for the z-score in test [7] and in test [9] were -0.822 and 0.977 (inactive), respectively.
Turning to `CC(C)(C)N1C(=O)[C@H]2[C@H]3[C@H](O)[C@H](O)CC(=NOC[C@@H](O)COCc4ccco4)[C@@H]3CC[C@H]2C1=O`, the composite z-score in [1] is -0.329; in [2] it was -0.451; in test [3], -0.0584; in test [4] it was 0.961; in test [5], -0.396; in [6] it was -0.0677. Further, the values for the composite z-score (with Lefty1; in [8]) were -0.211 and 0.915, respectively. For the same compound, the figures for the z-score in test [7] and in [9] were -0.521 and -0.124 (inactive), respectively.
`OC[C@H]1O[C@H](C#Cc2ccccc2)C=C[C@@H]1O`: the composite z-score is -0.0558 in test [1]; 0.202 in test [2]; 0.0213 in test [3]; 0.624 in [4]; 0.634 in test [5]; 0.147 in [6]. In addition, the composite z-score was determined as 0.409 with Lefty1 and 0.189 in test [8]. The results for the z-score in test [7] and in [9] were 0.462 and -1.47 (inactive), respectively.
As for `CC(CCN1CCc2nc(-c3ccccc3)c(-c3ccccc3)cc2C1)=NO[C@H](C)c1cn([C@H](CO)Cc2ccccc2)nn1`, the composite z-score in test [1] amounted to 0.955; in test [2] it was 0.137; in test [3], 0.0132; in test [4] it was 0.689; in test [5], 0.677; in test [6], 0.882. Also, the composite z-score amounted to 0.313 with Lefty1 and 0.158 in [8]. Also, the z-score in [7] was 2.22; in test [9], -0.595 (inactive).
Regarding `COc1ccc(COC(=O)NN=C2C[C@@H](O)[C@@H](O)[C@@H]3[C@@H]4C(=O)N(C(C)(C)C)C(=O)[C@@H]4CC[C@@H]23)cc1`, the composite z-score was 0.839 in test [1]; 0.656 in test [2]; -0.14 in [3]; 0.874 in test [4]; 0.542 in test [5]; 0.247 in [6]. In addition, the values for the composite z-score (with Lefty1; in test [8]) were 0.548 and 0.608, respectively. The z-score in test [7] was -0.367; in test [9] it was 0.137 (inactive).
With `COC(=O)[C@@H]1CC[C@H](C)[C@@H](c2ccc(Br)cc2)N1C[C@@H](O)CN=[N+]=[N-]`, the composite z-score in test [1] was 0.215; in test [2] it was -0.0633; in [3], -0.0902; in [4] it was 0.128; in test [5] it was 0.4; in [6], 0.4. The composite z-score in the test with Lefty1 was 0.45; in [8], -0.0107. In addition, the z-score in test [7] is -0.822; in test [9] it was 0.0386 (inactive).
In the case of `CC(=O)OC[C@H]1O[C@H](CC=NOC(C)CN2CCCc3nc(C)c(C)cc32)C=C[C@@H]1OC(C)=O` (stereo not given in full), the composite z-score stood at 1.42 in test [1]; 0.507 in test [2]; 0.246 in [3]; 0.145 in test [4]; 0.803 in test [5]; 0.684 in test [6]. Besides, the composite z-score with Lefty1 is 0.947; in test [8], -0.0862. For the same compound, the values for the z-score in test [7] and in test [9] were -0.221 and 0.767 (inactive), respectively.
On to `CCN1C(=O)[C@H]2[C@H]3[C@H](O)[C@H](O)CC(=NOCC[C@@H]4C=C[C@H](OC(C)=O)[C@@H](COC(C)=O)O4)[C@@H]3CC[C@H]2C1=O`, for which the composite z-score was 0.535 in [1]; 0.311 in [2]; 0.39 in [3]; 0.936 in test [4]; 0.472 in test [5]; 0.419 in test [6]. Further, the composite z-score with Lefty1 was 0.298; in test [8], 0.97. The results for the z-score in [7] and in [9] were -0.812 and 0.838 (inactive), respectively.
As to `C=CC[C@@H]1C=C[C@H](Oc2ccc(C)cc2)[C@@H](COC(=O)NCc2cccc3ccccc23)O1`, the composite z-score in [1] is 1.21; in test [2], 0.703; in [3], 0.433; in test [4], 0.216; in [5], 0.285; in test [6], 0.07. The composite z-score in the test on Lefty1 turned out to be 0.574; in [8], 0.115. Also, the results for the z-score in test [7] and in [9] were 1.34 and -0.0167 (inactive), respectively.

For the origin of these results see PubChem BioAssay.
